Test results taken from PubChem BioAssay AID602350 (Broad Institute, 2012).
Measured potencies and affinities stand elsewhere.

Target: Protein disulfide-isomerase (Homo sapiens) (UniProt P07237)
Assay: PDI inhibitors, insulin aggregation turbidity, dose response, biochemical, absorbance, cherry-picked samples (AID 602350);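 further: 0% = neutral controls and -100% = rutin hydrate positive control wells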
Conditions: recombinant PDI insulin aggregation, absorbance 650 nm, 90 min; series mostly up to 19.5 µM; activity change, negative = inhibition: at the top concentration;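 active means absorbance falls by 30% or more versus neutral controls, with a potency fitted within twice the top valid dose; inconclusive means no clear call, values can overlap the other calls; inactive means change opposite to expected direction, plus the rest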

Protein disulfide-isomerase (Homo sapiens), sequence (P07237 whole entry, looked up): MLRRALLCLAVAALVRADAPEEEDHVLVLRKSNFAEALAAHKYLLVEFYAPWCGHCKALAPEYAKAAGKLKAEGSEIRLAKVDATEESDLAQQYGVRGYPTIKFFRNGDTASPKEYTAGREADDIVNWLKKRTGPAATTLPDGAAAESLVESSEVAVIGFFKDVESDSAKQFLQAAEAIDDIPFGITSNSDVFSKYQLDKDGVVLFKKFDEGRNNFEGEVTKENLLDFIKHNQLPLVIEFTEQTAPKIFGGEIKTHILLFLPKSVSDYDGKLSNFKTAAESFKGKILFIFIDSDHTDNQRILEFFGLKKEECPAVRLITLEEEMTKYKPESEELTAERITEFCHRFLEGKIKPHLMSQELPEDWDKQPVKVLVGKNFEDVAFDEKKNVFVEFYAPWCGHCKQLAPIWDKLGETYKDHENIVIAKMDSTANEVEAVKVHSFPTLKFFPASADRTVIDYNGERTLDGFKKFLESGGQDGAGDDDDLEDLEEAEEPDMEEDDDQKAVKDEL

Activity change, negative = inhibition, inactive:
CN(C)CCN(C(=O)c1ccc(S(=O)(=O)N2CCc3ccccc32)cc1)c1nc2ccc(F)cc2s1 -1.71%
CSc1cccc(NC(=O)CN(C)S(=O)(=O)c2ccc(F)cc2)c1 -0.96%
CCCn1nnnc1NC(=O)c1cccs1 33.1%
CCOC(=O)c1c(CN2CCN(Cc3ccccc3)CC2)n(C)c2cc(Br)c(OC)cc12 3.15%
COc1ccc(S(=O)(=O)NC(C)C(=O)Nc2ccccc2F)cc1 (stereo unspecified) -0.01%
CC(C)c1ccc(/C=N/NC(=O)c2ccc(-n3cnnn3)cc2)cc1 12.5%
COc1c(Br)cc(C(N)=O)cc1OCc1ccccc1 23%
C[C@H](CO)N1C[C@H](C)[C@H](CN(C)Cc2ccc(Oc3ccccc3)cc2)Oc2c(NS(C)(=O)=O)cccc2C1=O -27%
O=C(Nc1nccs1)c1ccc(-c2ccccc2[N+](=O)[O-])o1 15.1%
Cc1noc(C)c1S(=O)(=O)Nc1ccc2c(c1)CC(=O)N([C@@H](C)CO)C[C@H](C)[C@@H](CN(C)S(=O)(=O)c1ccc(F)cc1)O2 -0.398% [at 6.8 µM]
O=C(CN1C(=O)NC2(CCCC2)C1=O)Nc1ccc(C(F)(F)F)cc1 4.1%
CN(C)C(=O)CSc1n[nH]c(-c2ccco2)n1 36.2%
O=C(O)c1ccccc1Cc1ccc(F)c2ccccc12 15.1%
O=C(N/N=C/c1ccc(O)cc1)NC12CC3CC(CC(C3)C1)C2 -7.74%
O=C(NC1CCCCC1)C1CCN(S(=O)(=O)c2cccs2)CC1 -1.28%
C=CCNc1ncnc2c1ncn2[C@H]1CN(Cc2cccc3ccccc23)C[C@@H](CO)O1 -15.6%
COc1cc(C2C(C(C)=O)=C(O)C(=O)N2CCc2c[nH]c3ccccc23)ccc1O (stereo unspecified) -21.9%
O=C(NCc1ccccc1)c1cc(C2CCCN(C(=O)C3CCCCC3)C2)on1 (stereo unspecified) 7.02%
CCOC(=O)c1c(CN2CCN(C)CC2)n(C)c2cc(Br)c(OC)cc12 -0.959%
O=C(c1ccc(S(=O)(=O)N2CCCCC2)cc1)N1CCN(Cc2ccc3c(c2)OCO3)CC1 33%
O=C(Nc1ccc(Br)cc1F)c1cccnc1 20%
CC(=O)OC1CCC2C3CCC4=C(CC(F)C(=O)C4)C3CCC12C (stereo unspecified) -15%
CC(=O)c1ccc(OCc2cc(C(=O)N3CCCCC3c3cccnc3)no2)cc1 (stereo unspecified) 5.63%
Cc1noc(C)c1S(=O)(=O)Nc1ccc2c(c1)CC(=O)N([C@H](C)CO)C[C@@H](C)[C@@H](CN(C)S(=O)(=O)c1ccc(F)cc1)O2 -4.77% [at 6.8 µM]
COc1ccccc1NC(=O)c1ccc(NC(=O)COC(=O)c2cccnc2Cl)cc1 4.95%
O=C(NCc1ccccc1CN1CCCC1)c1cc2ccccc2o1 -3.18%
